Screening results: PubChem, National Center for Advancing Translational Sciences (NCATS)
mTORC1 inh – inhibitors of mTORC1 signaling in Tsc2-/- p53-/- MEF cells; AID 493208; Tsc2-/- p53-/- MEF, phospho-rpS6 immunofluorescence/PI, 24 h; Potency, µM (series often up to 38.3 µM), hits mostly inhibitors; actives 0.78% (n = 44,000); also: nearly all actives have a fitted effect of over 50% in size
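Tsc2-/-, p53-/- MEFs (empty-vector stable line) in DMEM + 10% FBS were treated with compounds 24 h at 37 degree Celsius, fixed, and immunostained for phospho-rpS6 (Alexa-488) with propidium iodide counterstain. Laser-scanning cytometry gave % positive cells, normalized against 7.5 nM rapamycin and DMSO.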
S16 viability – cytotoxicity in S16 Pmp22-F2sN Schwann cells; S16 Pmp22-F2sN Schwann cells viability, CellTiter-Glo, 24 h; actives 0.48% (n = 43,000); Potency, µM (top dose mostly 57.5 µM), usual class: cytotoxic; also: nearly all actives have a fitted effect of over 65% in size
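Used to flag compounds lowering reporter output through toxicity, this quantitative HTS measures ATP-based CellTiter-Glo luminescence in S16 Pmp22-F2sN Schwann cells after 24 h compound exposure at 37C.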
GALK inhibitor – inhibits human galactokinase. P51570. recombinant GALK, Kinase-Glo ATP luminescence, 1 h. Potency, µM (doses to about 57.5 µM), most hits filed as inhibitors. 44,000 tested, under 10 active. AID 1347072
Target sequence (P51570 whole entry, looked up): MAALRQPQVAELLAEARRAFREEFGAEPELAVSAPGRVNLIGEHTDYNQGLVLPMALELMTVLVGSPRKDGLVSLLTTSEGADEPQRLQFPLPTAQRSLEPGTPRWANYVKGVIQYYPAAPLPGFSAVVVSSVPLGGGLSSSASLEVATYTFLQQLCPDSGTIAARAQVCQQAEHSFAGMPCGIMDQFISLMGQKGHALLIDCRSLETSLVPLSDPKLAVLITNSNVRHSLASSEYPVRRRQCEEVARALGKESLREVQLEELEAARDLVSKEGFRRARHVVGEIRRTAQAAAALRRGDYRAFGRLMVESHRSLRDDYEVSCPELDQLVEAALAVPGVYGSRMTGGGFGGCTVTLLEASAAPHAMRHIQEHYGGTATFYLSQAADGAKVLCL
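Compounds were pinned into ATP buffer, then GALK-galactose mix was added (final 5 nM enzyme, 35 uM ATP, 100 uM galactose, pH 8.0). After 1 h at room temperature, Kinase-Glo Plus was added and luminescence read.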
PMP22 txn prim – PMP22 gene transcription modulation | Potency, µM (series often up to 57.5 µM), hits mostly inhibitors | S16 Pmp22-F2sN Schwann cells (luciferase reporters placed in the Pmp22 gene), FLuc/NLuc coincidence luminescence, 24 h | actives 2% (n = 43,000); active = clear falling dose curves in both reporters; inconclusive = both reporters move, but less clearly or upward; inactive = either reporter flat; the % is the NLuc reporter signal
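Transcriptional readout in edited S16(c9) cells: two luciferases reported from the Pmp22 locus, measured in turn after 24 h compound incubation.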
TSG101-PTAP inh – blocks PTAP binding to human TSG101, validation | Fluorescence polarization, FITC-PTAP peptide/Tsg101, 20 min | Potency, µM (titrated, usually from 115 µM), most hits filed as inhibitors | 44,000 tested, under 10 active
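FITC-labeled PTAP peptide (50 nM final) binding to Tsg101 binding domain (10 uM final) read by fluorescence polarization after 20 min at r.t. in HEPES pH 7.5 buffer. Actives by CRC class, <25 µM.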
Each line names hits and unclear results; the compound was inactive in the other large screens. Compounds with a hit are over-represented: about 2.8% of the library has one in this group of screens. Unless noted, calls follow the shape of the dose curve; as a rule, active = well fitted curve in the direction sought with a large enough effect; inconclusive = small, poorly fitted or top-dose-only effect, or another doubt; inactive = no such curve, though single readings can be large; an effect the other way counts as inactive or inconclusive.

Cc1cc(C)c2oc(-c3cccc(NC(=O)COc4ccc([N+](=O)[O-])cc4)c3)nc2c1	mTORC1 inh 20.7µM, PMP22 txn prim inconclusive
CCOc1ccc(NC(=O)c2ccc3nc(C(C)C)oc3c2)cc1	S16 viability inconclusive
COc1ccc(CCN2C(=O)c3[nH]nc(-c4ccccc4O)c3C2c2ccc(OC)cc2)cc1 (configuration not stated)	S16 viability inconclusive, PMP22 txn prim inconclusive
Fc1ccc(N2CCN(c3ncnc4onc(-c5ccc(Cl)cc5)c34)CC2)cc1	none
CCCN(CCC)C(=O)Cn1c(=O)n(-c2ccc(OC)cc2)c(=O)c2ccc(C(=O)NCc3ccc(C)cc3)cc21	none
Cc1ccc(NC(=O)CSc2nc3nc(C)c(Cc4ccccc4)c(C)n3n2)cc1	none
CS(=O)(=O)c1ncc(Cl)c(C(=O)N2CCN(c3cccc(Cl)c3)CC2)n1	mTORC1 inh 0.46µM, S16 viability 3.2µM, PMP22 txn prim inconclusive
COc1cc(Cl)c(NS(=O)(=O)c2ccc3c(c2)CC(C)N3C(=O)C2CCC2)c(OC)c1 (configuration not stated)	S16 viability inconclusive, PMP22 txn prim 11.9µM
CCOCc1cc(CN2CCN(c3cccc(Cl)c3)CC2)c(O)c2ncccc12	mTORC1 inh 11.7µM, S16 viability inconclusive, PMP22 txn prim 5.75µM
O=C1CC(c2ccccc2)Cc2[nH]c(=O)c(-c3nc(-c4cccc(Cl)c4)cs3)cc21 (configuration not stated)	mTORC1 inh 12µM, S16 viability inconclusive
O=C(CCc1cn(Cc2ccc(F)cc2)c2ccccc12)NCCc1ccc(Cl)cc1	none
CCC1CCc2nc3sc(C(=O)Nc4ccc(C)cc4)c(N)c3cc2C1 (configuration not stated)	mTORC1 inh 18µM
CCN(CC)CCOC(=O)c1ccc(NC(=O)c2nn(-c3ccc(C)cc3)c(=O)c3c2c2ccccc2n3C)cc1	mTORC1 inh 0.927µM, S16 viability 4.47µM, PMP22 txn prim 5.15µM
CCOCCCNC(=O)c1ccc(Cn2c(=O)c3cccn3c3cccnc32)cc1	PMP22 txn prim 11µM
O=C(NCc1ccccc1)c1nc(S(=O)(=O)Cc2ccccc2)ncc1Cl	mTORC1 inh 16µM, S16 viability 8.9µM, PMP22 txn prim 6.5µM
CCOC(=O)c1cccc(NC(=O)CC2C(=O)N(c3ccc(OC)cc3)C(=O)N2C2CCCC2)c1 (configuration not stated)	none (no result: S16 viability, PMP22 txn prim)
COc1ccc(Cn2c(C(=O)O)c(CNCc3ccc(SC)cc3)c3ccc(OC)cc32)cc1	mTORC1 inh 16.5µM, S16 viability inconclusive, PMP22 txn prim inconclusive
COc1ccc(Cn2c(C(=O)O)c(CNCCc3cc(OC)ccc3OC)c3ccc(C)cc32)cc1	S16 viability inconclusive, GALK inhibitor inconclusive, PMP22 txn prim inconclusive
CCOc1ccc2nc(N(Cc3cccnc3)C(=O)c3ccc4c(c3)OCCO4)sc2c1	PMP22 txn prim inconclusive
O=S(=O)(c1ccccc1)c1nc(-c2ccc(F)cc2)oc1N1CCCCCC1	S16 viability inconclusive, PMP22 txn prim inconclusive
CCOc1ccccc1NS(=O)(=O)c1ccc(-c2cnc(C3CC3)o2)cc1	mTORC1 inh inconclusive, PMP22 txn prim inconclusive
CCN(CC)CCCNC(=O)c1nn(-c2ccc(C)cc2)c(=O)c2c1c1ccccc1n2C	mTORC1 inh inconclusive, S16 viability inconclusive, PMP22 txn prim inconclusive
O=c1cc(-c2ccccc2)nc2cc(-c3ccc(F)cc3)[nH]n12	S16 viability 25.1µM
COc1cc(NC(=O)CSc2ccc(-c3ccccn3)nn2)cc(OC)c1	mTORC1 inh 13.1µM, PMP22 txn prim inconclusive
Cc1cccc(NC(=O)CSc2ccc(-c3ccccn3)nn2)c1	mTORC1 inh inconclusive, PMP22 txn prim inconclusive
CCOc1ccccc1NC(=O)C1=C(C)Nc2ncnn2C1c1sccc1C (configuration not stated)	none
COc1cccc(CNC(=O)c2cc(-c3ccc(Cl)cc3)n[nH]2)c1	none
Cc1ccc(S(=O)(=O)NCCc2nnc3ccc(SCc4cccc(F)c4)nn23)cc1	none
CCCCS(=O)(=O)c1oc(-c2ccc(F)cc2)nc1S(=O)(=O)c1ccc(C)cc1	mTORC1 inh 4.14µM, S16 viability inconclusive, PMP22 txn prim 8.43µM
COc1cc(-c2nc3ncccn3c2Nc2ccc(C)cc2C)ccc1O	mTORC1 inh 15µM, S16 viability inconclusive
COC(=O)c1c(NC(=O)c2ccc(S(=O)(=O)N3CCCCC3)cc2)sc2c1CCN(C)C2	mTORC1 inh 4.1µM, S16 viability inconclusive, PMP22 txn prim inconclusive
COc1ccc(OC)c(NC(=O)CSc2c3c(nc4cc(Cl)ccc24)CCCC3)c1	S16 viability inconclusive, PMP22 txn prim inconclusive
FC(F)(F)c1cccc(Nc2nc3nonc3nc2Nc2ccc(Cl)cc2)c1	mTORC1 inh inconclusive, S16 viability 8.91µM, PMP22 txn prim 5.62µM
COc1ccc(CNC(=O)c2nc(S(=O)(=O)Cc3ccccc3)ncc2Cl)cc1	mTORC1 inh 21µM, S16 viability 5.6µM, PMP22 txn prim 5.3µM
COCCNC(=O)CSc1nc2cc3c(cc2c(=O)n1CCCC(=O)NCc1ccc2c(c1)OCO2)OCO3	none
CCOc1ccc(CCNCc2c(C(=O)O)n(Cc3ccc(C)cc3)c3cc(OC)ccc23)cc1	mTORC1 inh 11.7µM, PMP22 txn prim inconclusive
COc1ccc(NCc2cc3cc4c(cc3n(CC(=O)Nc3cccc(F)c3)c2=O)OCO4)cc1	PMP22 txn prim inconclusive
O=C(Cn1c(=O)nc(-c2ccccc2)c2ccccc21)NCCCc1ccccc1	none
O=C(Cn1cc(S(=O)(=O)Cc2cccc(Cl)c2)c2ccccc21)Nc1ccccc1C(F)(F)F	mTORC1 inh 18µM, S16 viability inconclusive, PMP22 txn prim inconclusive
Cc1ccc(-c2nc3ccccc3[nH]2)cc1NC(=O)COc1ccccc1[N+](=O)[O-]	mTORC1 inh 2.3µM, PMP22 txn prim inconclusive
Cc1cc(=O)n(Cc2ccc(F)cc2Cl)c2c1c(C)nn2C	none
CS(=O)(=O)c1ncc(Cl)c(C(=O)N(Cc2ccc(Cl)cc2)Cc2ccco2)n1	mTORC1 inh 1.8µM, S16 viability 4.5µM, PMP22 txn prim inconclusive
COC(=O)c1c(NC(=O)CCCOc2ccccc2C)sc2c1CCC2	none (no result: S16 viability, PMP22 txn prim)
CCC(C)S(=O)(=O)c1oc(-c2ccc(F)cc2)nc1S(=O)(=O)c1ccc(F)cc1 (configuration not stated)	mTORC1 inh 0.826µM, S16 viability 6.31µM, PMP22 txn prim 2.53µM
COc1ccc(N2C(=O)CSC23C(=O)N(Cc2cccc(C(F)(F)F)c2)c2ccccc23)cc1 (configuration not stated)	PMP22 txn prim inconclusive
Cc1cc(C)c2c(NC(=O)c3ccccc3)c(C(=O)Nc3ccc(F)cc3)sc2n1	none
O=C(c1cc2ccc3cccnc3c2[nH]1)N1CCN(c2cccc(Cl)c2)CC1	PMP22 txn prim inconclusive
Cc1cc(N2CCN(C)CC2)nc2ccc(NC(=O)Nc3cccc(Cl)c3)cc12	mTORC1 inh inconclusive, S16 viability 25µM, PMP22 txn prim inconclusive
